Our source for the growth values is PubChem BioAssay (NCI).

The panel holds about 83,000 compounds, 20% with a hit somewhere; the sample as a whole holds those more often.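 Testing used 96-well plates and a 48-hour single-concentration exposure. Example: -40 means 40% of the starting cells died.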 A number with no mark means an inactive call. Activity calls are given as the source filed them. The calls were made as follows: active = growth percent below 10; inactive = the rest.

What all share (assay): NCI-60 one-dose screen, 48 h (100 = growth as untreated, 0 = no growth, -100 = all killed)
Common to all, as to conditions: 10 µM unless noted

Assay [1] deals with DU-145 prostate.
Assay [2] relates to K-562 leukemia.
Assay [3] concerns MALME-3M melanoma.
Assay [4] has as its system MDA-MB-231 breast.
For assay [5], the system named is RXF 393 renal.
The subject of assay [6] is SF-268 CNS.
The test system of assay [7] is SF-295 CNS.
The subject of assay [8] is SF-539 CNS.
The subject of assay [9] is UACC-257 melanoma.
Assay [10] relates to M14 melanoma.
Assay [11] has as its system HCT-15 colon.
Assay [12] deals with HT29 colon.
Assay [13] concerns SNB-75 CNS.
Assay [14] relates to SNB-19 CNS.
The test system of assay [15] is U251 CNS.
Assay [16] concerns PC-3 prostate.
For assay [17], the system named is SK-MEL-5 melanoma.
Assay [18] relates to UACC-62 melanoma.
Assay [19] has as its system LOX IMVI melanoma.
The test system of assay [20] is SK-MEL-28 melanoma.

On to `Cc1cc([N+](=O)[O-])c(C)cc1N`, for which the growth in assay [1] was 115%; in [2], 100%; in [3], 104%; in [4], 90.3%; in assay [5] it was 105%; in [6], 105%. Moreover, the growth was 109% in [7]; 105% in assay [8]; 109% in [9]; 104% in assay [10]; 105% in assay [11]; 92.1% in [12]. The growth in assay [13] was 86.7%; in assay [14], 108%; in [15], 103%; in assay [16], 88.6%; in assay [17] it was 98.4%; in assay [18] it was 95.5%. Further, the growth in assay [19] was 100%; in assay [20] it was 103%.
For the compound `CN1C(=O)N(C)C2C1NN=c1s/c(=C\c3ccsc3)c(=O)n12` (stereo not given), the growth in assay [1] is 74.9%; in assay [2] it was 13.5%; in assay [3] it was 54.3%; in [4], 66.8%; in assay [5], 51.6%; in assay [6] it was 64.4%. The growth in assay [7] is 25%; in [8], 40.2%; in assay [9] it was 60.9%; in assay [10], 22.7%; in [11], 24.7%; in assay [12] it was 9.4% (active). Besides, the growth is -7.65% (active) in assay [13]; 39.6% in [14]; 30.6% in assay [15]; 38.5% in assay [16]; 41.6% in [17]; 28.3% in assay [18]. For the same compound, the growth is 37.7% in assay [19] and 67.8% in assay [20].
Regarding `CN1C(=O)C(C(=O)/C=C/c2ccccc2C(=O)O)C(=O)N(C)C1=O`, the growth is 111% in assay [1]; 90.1% in assay [2]; 103% in assay [3]; 109% in assay [4]; 118% in assay [5]; 100% in [6]. The growth in assay [7] was 98.4%; in [8], 104%; in assay [9], 93.3%; in assay [10] it was 99%; in assay [11] it was 110%; in assay [12], 98.8%. Also, the growth in [13] is 86.7%; in [14], 105%; in assay [15], 97%; in assay [16] it was 96.4%; in assay [17], 108%; in assay [18] it was 95%. The growth in assay [19] was 94.7%; in assay [20], 109%.
On to `CCSc1cnnc2ccccc12`, for which the growth in [1] was 113%; in assay [2], 85.7%; in assay [3], 124%; in [4] it was 103%; in assay [5] it was 123%; in [6] it was 102%. For the same compound, the growth in [7] was 117%; in [8], 106%; in assay [9], 113%; in assay [10], 105%; in [11], 105%; in assay [12], 106%. Besides, the growth in assay [13] was 89.3%; in [14], 106%; in assay [15] it was 102%; in [16], 104%; in assay [17] it was 107%; in assay [18], 102%. Further, the growth in assay [19] is 103%; in assay [20] it was 107%.
For `CCN(CC)c1ccc(/C=N/N=C(N)N)cc1`, the growth in [1] is 55.5%; in assay [2], 26.3%; in assay [3], 58.9%; in assay [4] it was 66%; in assay [5] it was 68%; in assay [6] it was 45.7%. For the same compound, the growth was 27.8% in assay [7]; 51.8% in assay [8]; 47.9% in assay [9]; 42.4% in assay [10]; 41.2% in assay [11]; 9.78% (active) in assay [12]. Besides, the growth in assay [13] was 40.2%; in assay [14] it was 73.6%; in assay [15] it was 46.9%; in assay [16], 30.7%; in assay [17], 40.2%; in [18] it was 48.4%. Further, the values for the growth in assay [19] and in assay [20] were 55.5% and 61.7%, respectively.
In the case of `CCCCCCCCCCCCCCCC1=NCCN1`, the growth is 72.6% in assay [1]; 3.78% (active) in assay [2]; 103% in assay [3]; 30.6% in assay [4]; 60.6% in [5]; 71.3% in assay [6]. The growth in [7] is 90.9%; in [8], 72.5%; in assay [9], 99.9%; in assay [10], 72.3%; in assay [11] it was 0.909% (active); in assay [12] it was 4.17% (active). The growth in [13] is 82.7%; in assay [14], 24.8%; in assay [15] it was 16.1%; in [16], 47.6%; in assay [17] it was 80.6%; in assay [18], 76.1%. The growth was 1.64% (active) in assay [19] and 80.7% in assay [20].
With `C=C1C(=O)O[C@H]2[C@H]1CC/C(COC(=O)NCc1c[nH]c3ccc(OC)cc13)=C\CC[C@@]1(C)O[C@@H]21`, the growth in assay [1] was -10.4% (active); in [2] it was 3.23% (active); in assay [3] it was -31% (active); in assay [4], -6.78% (active); in assay [5], -93.3% (active); in assay [6], 45.2%. Also, the growth in assay [7] was 63.5%; in assay [8], -23.3% (active); in [9], -16.3% (active); in assay [10], -48% (active); in assay [11], -26.1% (active); in assay [12], -53.2% (active). In addition, the growth in assay [13] is 63.2%; in [14] it was 64.4%; in assay [15], 9.85% (active); in assay [16], -2.65% (active); in assay [17] it was 15.1%; in [18], -31.6% (active). The growth was -59.6% (active) in assay [19] and -23.9% (active) in assay [20].
Take `c1ccc(-c2nnn(-c3ccccc3)n2)cc1`: the growth was 127% in assay [1]; 89.1% in [2]; 115% in assay [3]; 84.6% in [4]; 102% in assay [5]; 109% in [6]. Also, the growth is 106% in assay [7]; 105% in [8]; 103% in assay [9]; 109% in assay [10]; 114% in [11]; 104% in assay [12]. Moreover, the growth is 90.4% in [13]; 101% in [14]; 99.1% in assay [15]; 103% in assay [16]; 104% in assay [17]; 94.1% in assay [18]. The growth was 116% in [19] and 110% in [20].
